IL-1B inflam inh – blocks inflammasome-driven IL-1 beta release; 4.7% of 360,000 active; THP-1 LPS/ATP IL-1B secretion, AlphaLISA, 16 h; active compounds read low; activity change, % at 57.5 µM; in the data active = activity change below about -50%; inconclusive = mostly about -30% to -49%
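THP-1 cells pretreated 1 hr with compounds (up to 57.5 uM final), then stimulated with LPS (250 ng/mL final) plus ATP (1.25 mM final); secreted IL-1B measured by AlphaLISA after 16 hr, decreased signal indicating inhibition.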
ELG1 DNA repair – ELG1-dependent DNA repair inhibition; 2.3% of 330,000 active; Potency, µM (titrated, usually from 46.1 µM), without a hit: at the top dose activity change, negative = inhibition, usual class: inhibitors; HEK293T ELG1-luciferase reporter, luminescence, 16 h; DNA damage induced by 5-fluorouridine; AID 504467; note: potency is the fitted concentration of half-maximal effect; nearly all actives have a fitted effect of over 55% in size
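Reporter activity after DNA damage by 5-fluorouridine is monitored. Compound-treated cells incubate 16 hr at 37 °C, then ONE-Glo is added for 30 min before luminescence reading.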
RORg inh – inhibitors of mouse ROR gamma transcriptional activity; 5.4% of 310,000 active; P51450; AID 2551; Drosophila S2 Gal4-RORgamma UAS-luciferase reporter, 20 h; Potency, µM (top dose mostly 53.6 µM), without a hit: at the highest dose activity change, negative = inhibition, actives largely listed as inhibitors; note: potency is the fitted concentration of half-maximal effect; nearly all actives have a fitted effect of over 60% in size
Target sequence (P51450 whole entry, looked up, the tested form may be a part): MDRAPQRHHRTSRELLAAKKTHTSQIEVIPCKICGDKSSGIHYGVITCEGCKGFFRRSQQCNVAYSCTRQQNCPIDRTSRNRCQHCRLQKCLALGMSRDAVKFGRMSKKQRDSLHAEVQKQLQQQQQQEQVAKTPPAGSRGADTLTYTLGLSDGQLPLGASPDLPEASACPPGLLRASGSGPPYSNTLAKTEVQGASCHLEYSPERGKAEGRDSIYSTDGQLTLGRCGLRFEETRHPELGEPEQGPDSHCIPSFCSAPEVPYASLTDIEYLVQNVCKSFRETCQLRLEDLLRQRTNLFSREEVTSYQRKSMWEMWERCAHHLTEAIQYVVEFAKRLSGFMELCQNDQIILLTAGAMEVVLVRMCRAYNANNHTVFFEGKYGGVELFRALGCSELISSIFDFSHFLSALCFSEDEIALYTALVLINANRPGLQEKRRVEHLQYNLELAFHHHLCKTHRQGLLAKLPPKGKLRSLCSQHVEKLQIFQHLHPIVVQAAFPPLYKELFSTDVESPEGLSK
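Luminescence from a UAS-regulated Photinus luciferase reporter in stably transfected Drosophila Schneider cells is measured; decreased signal marks ROR gamma inhibition. Fusion expression is induced by 700 uM copper sulfate for 20 hr.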
TDP1 cell CPT – growth inhibition of DT40 Tdp1-/-;hTDP1 cells with camptothecin (screen for TDP1 inhibitors) | chicken DT40 Tdp1-/-;hTDP1 cells + 20 nM CPT, ATP luminescence, 48 h | AID 686979 | 12% of 420,000 active | Potency, µM (highest dose often 46.2 µM), for inactives: top-dose activity change, negative = growth inhibition, most hits filed as inhibitors; note: potency is the fitted concentration of half-maximal effect; nearly all actives have a fitted effect of over 55% in size
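Chicken DT40 Tdp1-/- cells stably complemented with human TDP1 were seeded at 400 cells/well in medium containing 20 nM camptothecin, exposed to pin-transferred compounds, and grown at 37 °C for at least 48 hr. Viability was read as ATP luminescence.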
TDP1 cell noCPT – qHTS for Inhibitors of human tyrosyl-DNA phosphodiesterase 1 (TDP1): qHTS in cells in absence of CPT; DT40 Tdp1-/- hTDP1 cells, no CPT, ATP luminescence, 48 h; Potency, µM (titrated, usually from 46.2 µM), inactives show top-dose activity change, negative = growth inhibition, most hits filed as inhibitors; 15% of 420,000 active; AID 686978, 2013; note: potency is the fitted concentration of half-maximal effect; nearly all actives have a fitted effect of over 55% in size
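A cellular qHTS used chicken DT40 cells lacking endogenous Tdp1 but carrying stably transfected human TDP1. Compounds were applied without camptothecin, and cell growth kinetics were judged by ATP-dependent luminescence after ≥48 hr.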
Gal4-VP16 FLuc – counter-screen for ROR gamma inhibitors: Gal4-VP16 reporter | Potency, µM (top dose mostly 53.6 µM), without a hit: at the highest dose activity, negative = inhibition, hits mostly inhibitors | Drosophila S2 Gal4-VP16 UAS-luciferase, luminescence, 20 h | 3.5% of 310,000 active | AID 2546;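 note: Gal4-VP16 expression switched on by copper sulfate through the metallothionein promoter; potency is the fitted concentration of half-maximal effect; nearly all actives have a fitted effect of over 50% in size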
An asterisk follows results filed as active; ? = inconclusive; nt = not tested or not shown; [ ] = another dose, or the depositor's remark. Shown are actives, neighbours in structure and some others; about 21% of the full set was active somewhere. Unless noted, calls come from the whole dose curve; as a rule, active = well fitted curve in the direction sought with a large enough effect; inconclusive = small, poorly fitted or top-dose-only effect, or another doubt; inactive = no such curve, though single readings can be large; an effect the other way counts as inactive or inconclusive. % is set by controls: 0 for no effect and ±100 for the full control effect.

SMILES	IL-1B inflam inh	ELG1 DNA repair	RORg inh	TDP1 cell CPT	TDP1 cell noCPT	Gal4-VP16 FLuc
CCN(C(=O)COC(=O)c1ccc(OCc2c(C)noc2C)cc1)c1ccccc1	-16.8	-10.0%	24.1%	?	13µM*	15.5%
COc1ccccc1C(=O)NNC(=S)Nc1ccccc1	20.6	-12.2%	-30.4%	-0.9%	?	-2.7%
Cc1ccc2oc(C(=O)N(Cc3ccc(N(C)C)cc3)C3CCS(=O)(=O)C3)c(C)c2c1 (stereo unspecified)	-26.1	-15.8%	-1.3%	?	-19.1%	-6.7%
CCOC(=O)c1ccc(NC(=O)c2ccc(=O)n(Cc3cccc(C)c3)c2)cc1	nt	nt	nt	20.6µM*	16.4µM*	nt
COc1cc(CNCc2ccccc2)ccc1OCC(O)c1ccccc1 (stereo unspecified)	-7.3	5.5%	-31.4%	-24.8%	?	-4.9%
CC(C)[C@@H](CC(=O)N[C@@H]1CCCC[C@H]1C(=O)N[C@H](CC(=O)N[C@@H](CCC(=O)O)CC(=O)O)Cc1c[nH]c2ccccc12)NC(=O)C[C@H](CO)NC(=O)[C@@H]1CNCC[C@H]1N	nt	nt	2.3%	nt	nt	-1.6%
O=C(CSc1nc(-c2ccccc2)c(-c2ccccc2)[nH]1)Nc1nccs1	-29.6	-17.8%	8.1%	?	?	-20.8%
O=C(O)c1cccc(NC(=S)NC(=O)c2cncc(Br)c2)c1	12.9	nt	nt	6.0%	4.9%	nt
O=C(CNS(=O)(=O)c1cccs1)NCc1ccccc1	-4.5	-0.5%	-3.4%	-1.0%	-7.9%	1.2%
Oc1ccc(/C=N/n2cnn(Cc3ccccc3Cl)c2=S)c(O)c1	15.8	4.3%	2.1%[10 µM]	?	-4.8%	0.1%
CCN1C(=O)OC2(CCCCC2)C1(C)O (stereo unspecified)	nt	8.2%	?	nt	nt	nt
COc1ccc(S(=O)(=O)N(C)c2ccc(C(=O)N3CCCC3)cc2)cc1OC	-9.4	?	?	-23.0%	?	1.6%
COc1cccc(C(=O)N(Cc2cc3ccc(C)cc3nc2N(C)C)C2CC2)c1OC	nt	nt	nt	-26.5%[9.04 µM]	-97.5%	nt
C=C1CC2C3CCC4=CC(=O)C=C[C@]4(C)[C@@]3(F)[C@@H](O)C[C@]2(C)[C@@]1(O)C(=O)COC(C)=O (stereo partly specified)	nt	nt	nt	-0.5%	-18.2%	nt
CC(=O)Nc1ccc(S(=O)(=O)N2CCCC(C(=O)N3CCN(c4ccccc4)CC3)C2)cc1 (stereo unspecified)	0.0	20.6µM*	nt	23.1µM*	20.6µM*	nt
Cc1ccc(S(=O)(=O)N[C@H](C(=O)OCn2nnc3ccccc3c2=O)C(C)C)cc1	-7.5	20.6µM*	28.6%	?	?	-2.4%
COc1ccccc1OCCn1c(C(C)Oc2ccccc2)nc2ccccc21 (stereo unspecified)	nt	nt	nt	25.9µM*	?	nt
CCc1ccc(-c2nc(SCC(=O)NCC3CCCO3)c(-c3ccc(F)cc3)[nH]2)cc1 (stereo unspecified)	nt	nt	nt	?	18.4µM*	nt
Cc1cc2c(cc1NS(=O)(=O)c1cccc(C#N)c1)n(C)c(=O)c(=O)n2C	nt	nt	nt	4.5%	?	nt
FC(F)(F)C(F)(F)C(F)(F)c1nc2nc(Cl)c(Cl)nc2[nH]1	26.7	nt	nt	?	16.4µM*	nt
CCOC(=O)C1(CCOc2ccccc2)CCN(Cc2ccc(O)c(Cl)c2)CC1	-24.1	?	?	16.4µM*	13µM*	-19.7%
COc1ccc(C(CNC(=O)c2cc(S(=O)(=O)N3CCCC3)ccc2Cl)N2CCCC2)cc1 (stereo unspecified)	-6.6	10.2%	nt	2.3%	?	nt
Cc1cc(C)c2sc(N(CCN(C)C)C(=O)c3c(F)cccc3F)nc2c1	-71.1*	?	10.5%	-29.0%	?	?
Cc1cccc(CN2[C@@H](CC(C)C)COCCS2(=O)=O)c1	15.3	nt	nt	-13.4%	-27.5%	nt
Brc1ccc(-c2nnc(-c3ccccc3Br)o2)cc1	16.3	?	-8.3%	?	-19.7%	-24.5%
SMILES	IL-1B inflam inh	ELG1 DNA repair	RORg inh	TDP1 cell CPT	TDP1 cell noCPT	Gal4-VP16 FLuc
CCOC(=O)C1CN(S(=O)(=O)c2ccc(OC)cc2)c2cc(CC(=O)OC)ccc2O1 (stereo unspecified)	16.4	2.6%	-30.4%	?	-27.4%	-5.3%
COc1ccc(OC)c(NC(=O)Cn2c(=O)oc3cc(S(=O)(=O)NCc4ccccc4)ccc32)c1	nt	nt	nt	?	14.6µM*	nt
Cc1cc(C)c2c(NC(=S)NC(=O)c3ccccc3)n[nH]c2n1	10.6	1.5%	5.62µM*	-25.2%	-14.7%	?
Cc1ccc(C)c(C(O)c2ncc(-c3cccc(F)c3)[nH]2)c1 (stereo unspecified)	-11.4	nt	nt	-4.2%	-29.5%	nt
CCOC(=O)C1(CCOc2ccccc2)CCN(Cc2cccs2)CC1	-11.4	?	?	?	?	21.5%
CCN1CCN(c2cc(C)c3cc(NC(=S)NCCCN4CCc5ccccc5C4)ccc3n2)CC1	-22.8	21.3%	?	?	14.6µM*	-21.2%
CCc1ccc2oc(C(=O)N3CCN(c4ccccc4OC)CC3)cc(=O)c2c1	-14.5	?	37.5%	5.17µM*	9.2µM*	-3.1%
CC1CCN(c2nc3ccc(C(=O)NCCCN4CCCCC4)cc3s2)CC1	-20.0	?	1.0%	?	23.1µM*	3.7%
Cc1ccc(C)c(S(=O)(=O)N2CCN(C(C)C(=O)Nc3ccccc3-c3ccccc3)CC2)c1 (stereo unspecified)	0.0	?	22.0%	?	16.4µM*	-11.9%
COc1cccc(-c2nc(CS(=O)(=O)CC(=O)Nc3ccccc3C)c(C)o2)c1	8.3	-7.9%	8.7%	4.5%	?	-0.2%
CC(=O)Nc1ccc(NC(=O)c2ccc(S(=O)(=O)N3CCCCCC3)cc2)cc1	14.0	nt	nt	-15.9%	-16.1%	nt
CCCc1cc(=O)oc2c3c(cc(OCC(=O)NCc4ccncc4)c12)OC(C)(C)CC3	?	?	?	6.51µM*	20.6µM*	1.1%
CCCN(C(=O)CCc1nc(-c2ccc(C)cc2)no1)c1ccc(OCC)cc1	nt	nt	nt	16.4µM*	?	nt
CC(=O)c1c(C)[nH]c(C(=O)OCC(=O)N2c3ccccc3NC(=O)C2(C)C)c1C	41.4	0.3%	-1.3%	34.8%	?	7.1%
Nc1cc(C(=O)OCC(=O)Nc2cccc(S(=O)(=O)N3CCOCC3)c2)ccc1Cl	9.3	-16.3%	nt	-10.6%	-13.3%	nt
Cc1ccc2c(=O)cc(C(=O)Nc3c(C(=O)c4ccc(F)cc4)oc4ccccc34)oc2c1C	nt	nt	nt	-17.3%	-5.3%	nt
O=C1CCC=C1C(O)c1ccccc1 (stereo unspecified)	nt	nt	-1.2%	nt	nt	-8.8%

Screening results (PubChem)
